The source of these data is PubChem BioAssay (Tox21).

Unmarked numbers belong to inactive results. Inconclusive results are not listed. Activity calls are given as the source filed them. Unless noted, the call rests on the fitted dose curve; in most records, active means well fitted curve in the direction sought with a large enough effect in the repeat runs; inconclusive means weak or mixed curves; inactive means no such curve, though single readings can be large; an effect the other way counts as inactive or inconclusive.

A short description of test [1]: qHTS assay to test for compound auto fluorescence at 535 nm (green) in HEK293 cells (AID 720680).
A short description of test [2]: qHTS assay to test for compound auto fluorescence at 460 nm (blue) in HEK293 cell free culture (AID 720681). The gist of the method: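 Test compounds were pinned into cell-free culture medium (DMEM with 10% FBS) and fluorescence was read directly at Ex/Em 405/460 nm. Signals were expressed as fluorescence equivalents of triamterene, with DMSO vehicle as control.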
For orientation: Quantitative high-throughput screening tests each substance at several concentrations.

A short description of test [3]: qHTS assay to test for compound auto fluorescence at 535 nm (green) in HEK293 cell free culture (AID 720682). The gist of the method:
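No cells present: wells hold DMEM supplemented with 10% FBS, into which compound or vehicle is pinned. Green emission is then recorded (485 nm excitation, 535 nm emission) and scaled to fluorescein.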

Test [4] is described as follows: qHTS assay to test for compound auto fluorescence at 590 nm (red) in HEK293 cell free culture (AID 720683). The gist of the method:
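Tox21 10K library compounds were pinned into cell-free DMEM with 10% FBS and fluorescence was read at excitation 540 nm. Activity is expressed as Rose Bengal sodium equivalency.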

A short description of test [5]: qHTS assay to test for compound auto fluorescence at 590 nm (red) in HepG2 cell free culture (AID 720684). The gist of the method: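 Readout: intrinsic compound fluorescence at 590 nm emission after 540 nm excitation, scaled to Rose Bengal sodium. Matrix was cell-free MEM with 10% FBS; DMSO vehicle wells served as control.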
Test [6] in a line: qHTS assay to test for compound auto fluorescence at 460 nm (blue) in HepG2 cell free culture (AID 720685). In outline: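 Cell-free plates of MEM plus 10% FBS received 23 nL compound or DMSO vehicle; blue-channel (405/460 nm) intensity scored against triamterene as reference fluorophore.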
The nature of test [7]: qHTS assay to test for compound auto fluorescence at 535 nm (green) in HepG2 cell free culture (AID 720686).
Test [8] can be described thus: qHTS assay to test for compound auto fluorescence at 460 nm (blue) in HepG2 cells (AID 720687). The gist of the method: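 Cells (2,000/well in MEM with 10% FBS) attached overnight at 37 C, then were exposed to compound or DMSO for 1 hr at 37 C, 5% CO2. Fluorescence read at Ex/Em 405/460 nm, expressed as triamterene-equivalent signal.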
The target of test [9] is Glucocorticoid receptor (Homo sapiens) (UniProt P04150). The test can be described thus: qHTS assay to identify small molecule agonists of the glucocorticoid receptor (GR) signaling pathway (AID 720691; active means well fitted activation curve with a large enough effect in the signal ratio in the repeat runs, not every such curve was filed as active; the % refers to the signal ratio). In outline:
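Cells: GR-bla HeLa, endogenous GR with stably integrated GRE-beta-lactamase reporter. Treatment 18 h, 37 C, compounds delivered in DMSO. Detection via LiveBLAzer B/G FRET substrate, 2 h RT, fluorescence intensity.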

For test [10] the target is unchanged. The test can be described thus: qHTS assay to identify small molecule antagonists of the glucocorticoid receptor (GR) signaling pathway (AID 720692; active means well fitted inhibition curve with a large enough effect in the signal ratio in the repeat runs, not every such curve was filed as active; the % refers to the signal ratio). In outline:
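Quantitative HTS in antagonist format: HeLa cells expressing endogenous GR and a stably integrated GRE-bla reporter, stimulated with 5 nM dexamethasone (final) alongside test compounds for 18 h.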

Test [11] is described as follows: qHTS assay to identify small molecule antagonists of the glucocorticoid receptor (GR) signaling pathway - cell viability counter screen (AID 720693). Further: nearly all actives have a fitted effect of over 55% in size.
The nature of test [12]: qHTS assay to identify small molecule antagonists of the androgen receptor (AR) signaling pathway - cell viability counter screen (AID 743033; further: nearly all actives have a fitted effect of over 45% in size).
Test [13] is described as follows: qHTS assay to identify small molecule antagonists of the androgen receptor (AR) signaling pathway using the MDA cell line - cell viability counter screen (AID 743041; further: nearly all actives have a fitted effect of over 45% in size). The gist of the method: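 qHTS viability read-out; MDA-kb2 AR-luc; R1881-stimulated; 16 h exposure at 37C, 0% CO2; CellTiter-Fluor, 30 min; fluorescence intensity.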
The nature of test [14]: qHTS assay to identify small molecule antagonists of the thyroid receptor (TR) signaling pathway - cell viability counter screen (AID 743064). Further: nearly all actives have a fitted effect of over 50% in size. In outline:
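Rat GH3 pituitary tumor cells stably expressing two TR response elements driving luciferase were plated, rested 4 h, then dosed with library compounds and T3 (1 nM final). After 23.5 h at 37 °C, CellTiter-Fluor was added for 30 min and fluorescence recorded.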

A short description of test [15]: qHTS assay for identifying genotoxic compounds that show differential cytotoxicity against isogenic chicken DT40 cell lines with known DNA damage response pathways - wild type cell line (AID 743012). Further: nearly all actives have a fitted effect of over 60% in size. Further: potency means the concentration at half of the fitted maximal effect. In outline: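 Luminescent ATP viability signal (CellTiter-Glo, 30 min RT) recorded after wild type DT40 cells were incubated with compounds for 40 h at 37 C/5% CO2.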

Test [16] in a line: qHTS assay for identifying genotoxic compounds that show differential cytotoxicity against isogenic chicken DT40 cell lines with known DNA damage response pathways - Rev3 mutant cell line (AID 743014). Further: nearly all actives have a fitted effect of over 55% in size. Further: potency means the concentration at half of the fitted maximal effect.
Test [17] can be described thus: qHTS assay for identifying genotoxic compounds that show differential cytotoxicity against isogenic chicken DT40 cell lines with known DNA damage response pathways - Rad54/Ku70 mutant cell line (AID 743015). Further: nearly all actives have a fitted effect of over 60% in size. Further: potency means the concentration at half of the fitted maximal effect.
Test [18] deals with Androgen receptor (Homo sapiens) (UniProt P10275). The test can be described thus: qHTS assay to identify small molecule agonists of the androgen receptor (AR) signaling pathway (AID 743036; active means well fitted activation curve with a large enough effect in the signal ratio in the repeat runs, with a control signal flat, not every such curve was filed as active; the % refers to the signal ratio). In outline: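 Quantitative HTS of the Tox21 10K library in HEK293 cells bearing a stably integrated UAS-controlled beta-lactamase reporter. Compound exposure lasted 16 h at 37C. Reporter activity was detected by FRET substrate fluorescence after 2 h at room temperature.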

The target is the same in test [19]. The test can be described thus: qHTS assay to identify small molecule agonists of the androgen receptor (AR) signaling pathway using the MDA cell line (AID 743040; further: nearly all actives have a fitted effect of over 20% in size). The gist of the method:
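Agonist activity is measured as luciferase luminescence in human MDA-kb2 cells whose MMTV reporter responds to both AR and GR. Compounds in DMSO incubate 16 h at 37C, 0% CO2, and ONE-Glo is read after 30 min.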
On the % scale 0 is the no-effect control and ±100 the full control effect.

Glucocorticoid receptor (Homo sapiens), sequence (P04150 whole entry, looked up): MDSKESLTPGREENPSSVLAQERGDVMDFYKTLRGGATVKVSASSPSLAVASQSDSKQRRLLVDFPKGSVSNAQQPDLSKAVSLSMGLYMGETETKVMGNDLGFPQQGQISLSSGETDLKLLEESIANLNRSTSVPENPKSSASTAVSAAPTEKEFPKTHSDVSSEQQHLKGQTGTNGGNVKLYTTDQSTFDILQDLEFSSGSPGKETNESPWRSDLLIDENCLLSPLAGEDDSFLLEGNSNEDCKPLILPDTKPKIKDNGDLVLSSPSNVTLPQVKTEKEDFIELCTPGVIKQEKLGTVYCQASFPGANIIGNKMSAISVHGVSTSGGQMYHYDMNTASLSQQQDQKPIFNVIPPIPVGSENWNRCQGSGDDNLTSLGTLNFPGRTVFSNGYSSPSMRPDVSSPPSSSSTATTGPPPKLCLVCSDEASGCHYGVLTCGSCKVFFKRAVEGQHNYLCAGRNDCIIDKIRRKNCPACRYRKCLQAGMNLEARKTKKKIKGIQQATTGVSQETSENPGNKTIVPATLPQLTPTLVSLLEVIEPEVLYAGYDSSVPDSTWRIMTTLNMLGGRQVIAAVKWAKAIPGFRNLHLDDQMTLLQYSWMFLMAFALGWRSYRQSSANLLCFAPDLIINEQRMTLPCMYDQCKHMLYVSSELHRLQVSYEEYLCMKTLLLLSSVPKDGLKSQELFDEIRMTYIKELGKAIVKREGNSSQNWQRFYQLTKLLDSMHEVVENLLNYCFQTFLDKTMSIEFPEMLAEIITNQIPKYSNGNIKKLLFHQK
Androgen receptor (Homo sapiens), sequence (P10275 whole entry, looked up): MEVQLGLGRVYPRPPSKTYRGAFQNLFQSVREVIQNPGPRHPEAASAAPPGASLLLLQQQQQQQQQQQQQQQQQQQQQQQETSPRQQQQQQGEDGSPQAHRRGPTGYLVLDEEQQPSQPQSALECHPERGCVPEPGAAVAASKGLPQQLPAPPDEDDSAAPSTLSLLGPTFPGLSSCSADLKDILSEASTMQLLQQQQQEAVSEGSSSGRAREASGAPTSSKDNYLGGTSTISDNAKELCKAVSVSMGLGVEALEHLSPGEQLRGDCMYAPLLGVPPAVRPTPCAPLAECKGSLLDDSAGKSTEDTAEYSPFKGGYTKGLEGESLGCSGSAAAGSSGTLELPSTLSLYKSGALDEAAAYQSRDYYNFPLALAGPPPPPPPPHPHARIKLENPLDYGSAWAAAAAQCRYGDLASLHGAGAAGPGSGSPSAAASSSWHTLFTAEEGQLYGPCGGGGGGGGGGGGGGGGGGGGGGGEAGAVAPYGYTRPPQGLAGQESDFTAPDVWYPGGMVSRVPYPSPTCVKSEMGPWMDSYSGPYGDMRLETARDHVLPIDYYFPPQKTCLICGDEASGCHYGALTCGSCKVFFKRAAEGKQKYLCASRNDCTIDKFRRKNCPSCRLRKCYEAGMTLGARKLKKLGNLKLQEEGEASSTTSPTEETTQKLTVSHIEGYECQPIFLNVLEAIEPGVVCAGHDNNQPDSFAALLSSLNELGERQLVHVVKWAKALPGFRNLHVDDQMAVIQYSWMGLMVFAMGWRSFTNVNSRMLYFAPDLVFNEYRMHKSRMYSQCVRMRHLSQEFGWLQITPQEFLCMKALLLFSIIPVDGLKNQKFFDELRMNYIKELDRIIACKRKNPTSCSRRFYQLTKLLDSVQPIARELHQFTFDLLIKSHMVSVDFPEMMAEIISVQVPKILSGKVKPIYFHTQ

On to `Clc1cccc(N2CCNCC2)c1`, for which the molecule was called inactive in test [1], in [2], in [3], in [4], in test [5] and in test [6]. In addition, the molecule was classed as inactive in [7], in test [8] and in test [9]. In addition, the Potency result in test [10], in test [11], in test [12], in [13] and in test [14] was “inactive” each time.
As to `Cc1coc2c1CCC(C)C2` (stereo unspecified), the outcome in test [1], in test [2], in [3], in test [4], in test [5] and in test [6] was inactive. In addition, the molecule was classed as inactive in test [7], in test [8] and in [9]. For the same molecule, the Potency entry in test [11], in test [15], in test [16], in [17], in test [12] and in [13] was “inactive” throughout.
On to `COc1ccc2c(c1OC)CN1CCc3cc4c(cc3C1C2)OCO4` (stereo unspecified), for which the fluorescence, % of fluorescein in test [1] is -0.0571% [at 18.6 µM]. For the same molecule, the fluorescence, % of fluorescent control is 0.288% [at 18.6 µM] in test [2], 0.155% [at 18.6 µM] in test [4], -0.0388% [at 18.6 µM] in test [6] and 0.229% [at 18.6 µM] in test [8]. In addition, in test [3], the activity change is -0.0423% [at 18.6 µM]. For the same molecule, in [5], the fluorescence, % of Rose Bengal was -0.268% [at 18.6 µM]. Moreover, the fluorescence, % of fluorescein control in test [7] was 0.0175% [at 18.6 µM]. For the same molecule, the outcome in test [9] and in test [18] was inactive. The Potency entry in test [10], in test [11], in [12], in test [19] and in test [13] was “inactive” in each case. Moreover, the Potency in test [15] was 11.4 µM (active).
For the molecule `Cc1ncc(CNC(=O)N(CCCl)N=O)c(N)n1`, the outcome in test [1], in test [2], in [3], in test [4], in test [5] and in test [6] was inactive. Moreover, the outcome in test [7], in [8] and in test [9] was inactive. The Potency entry in [10], in test [11], in test [15], in test [17], in test [12] and in test [13] was “inactive” throughout. For the same molecule, the Potency result in [14] is “inactive”.
Take `NC(=O)O`: the outcome in test [1], in test [2], in [3], in test [4], in [5] and in [6] was inactive. Further, the call in [7] and in test [8] was inactive. The Potency result in test [11], in test [15], in test [16], in [17], in [12] and in test [13] was “inactive” throughout. Besides, the Potency entry in test [14] was “inactive”.
Take `C[N+](C)=CCl`: the result in test [1], in test [2], in [3], in [4], in test [5] and in [6] was inactive. For the same molecule, the call in test [7], in test [8] and in [9] was inactive. For the same molecule, the Potency result in [11], in [15], in [16], in [17], in test [12] and in test [13] was “inactive” in each case. Besides, in test [14], the Potency entry was “inactive”.
As to `CCCCCCBr`, the call in test [1], in test [2], in [3], in [4], in test [5] and in test [6] was inactive. For the same molecule, the result in test [7] and in test [8] was inactive. The Potency result in test [11], in test [15], in [16], in [17], in test [12] and in test [13] was “inactive” throughout. Besides, in test [14], the Potency entry is “inactive”.
With `C[N+](=O)[O-]`, the call in test [1], in [2], in test [3], in [4], in test [5] and in [6] was inactive. The molecule was called inactive in [7], in test [8] and in test [9]. Further, the Potency result in test [11], in test [15], in test [16], in test [17], in test [12] and in test [13] was “inactive” in each case. For the same molecule, the Potency entry in [14] is “inactive”.
As to `CCCCP(CCCC)CCCC`, the outcome in test [1], in test [2], in test [3], in test [4], in test [5] and in test [6] was inactive. The call in test [7] and in [8] was inactive. In addition, the Potency entry in [11], in [15], in [17], in test [12], in test [13] and in test [14] was “inactive” in each case.
As to `N#Cc1c(Cl)cccc1Cl`, the molecule was classed as inactive in test [1], in test [2], in test [3], in [4], in test [5] and in test [6]. For the same molecule, the outcome in [7], in [8] and in test [9] was inactive. Moreover, the Potency result in test [11], in test [15], in [16], in [17], in test [12] and in test [13] was “inactive” each time.
For the molecule `COc1cccc(C(=O)NN(C(=O)c2cc(C)cc(C)c2)C(C)(C)C)c1C`, the molecule was classed as inactive in test [1], in test [2], in test [3], in [4], in [5] and in test [6]. For the same molecule, the call in test [7] and in test [8] was inactive. The Potency entry in [11] and in [12] was “inactive” each time. Besides, the Potency in test [16] is 68.6 µM (active); in [17], 61.1 µM (active).
Consider `CC(C1CC1)C(O)(Cn1cncn1)c1ccc(Cl)cc1` (stereo unspecified), for which the result in [1], in test [2], in [3], in test [4], in [5] and in test [6] was inactive. Besides, the molecule was called inactive in test [7] and in [8]. The Potency entry in test [11], in test [12], in test [13] and in [14] was “inactive” each time. Moreover, the Potency in [15] is 48.3 µM (active).
As for `CC1CN1P(=O)(N1CC1C)N1CC1C` (stereo unspecified), the outcome in [1], in test [2], in [3], in test [4], in [5] and in [6] was inactive. Further, the result in test [7] and in test [8] was inactive. In addition, the Potency entry in test [11], in test [15], in [16], in test [17], in test [12] and in test [13] was “inactive” throughout. The Potency entry in [14] was “inactive”.
`CC1=NNC(=O)N(/N=C/c2cccnc2)C1`: the call in test [1], in [2], in test [3], in [4], in test [5] and in [6] was inactive. Besides, the molecule was classed as inactive in [7] and in test [8]. Further, the Potency result in test [11], in test [15], in [17], in test [12], in [13] and in [14] was “inactive” each time.
